Assay outcomes (PubChem)
IL1B secr inh – blocks inflammasome-driven IL-1 beta release | THP-1 LPS/ATP IL-1B secretion, AlphaLISA, 16 h; active compounds read low | activity change, % at 57.5 µM | 360,000 tested, 4.7% active | AID 743279; in the data active = activity change below about -50%; inconclusive = mostly about -30% to -49%
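THP-1 cells pretreated 1 hr with compounds (up to 57.5 uM final), then stimulated with LPS (250 ng/mL final) plus ATP (1.25 mM final); secreted IL-1B measured by AlphaLISA after 16 hr, decreased signal indicating inhibition.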
HT1080-NT tox – kills 2HG-producing HT-1080-NT fibrosarcoma cells; HT-1080-NT fibrosarcoma viability, CellTiter-Glo ATP luminescence, 48 h; Potency, µM (top dose mostly 46.1 µM), inactives show top-dose activity, negative = less viability, usual class: cytotoxic; 360,000 tested, 1.6% active; AID 686970;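 note: NT is the 2HG producing partner of a matched IDH1 knockdown line; potency is the fitted concentration of half-maximal effect; 0% = DMSO-treated cells and -100% = media-only wells without cells; nearly all actives have a fitted effect of over 55% in size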
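Compounds were tested in concentration-response format on HT-1080-NT cells for 48 hours at 37 degrees C. Cell viability came from CellTiter-Glo luminescence; curves were classified by r2, response magnitude and activity.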
DT40 TDP1 no CPT – qHTS for Inhibitors of human tyrosyl-DNA phosphodiesterase 1 (TDP1): qHTS in cells in absence of CPT. DT40 Tdp1-/- hTDP1 cells, no CPT, ATP luminescence, 48 h. 420,000 tested, 15% active. Potency, µM (titrated, usually from 46.2 µM), for the others: at the highest dose activity change, negative = growth inhibition, hits mostly inhibitors; note: potency is the fitted concentration of half-maximal effect; nearly all actives have a fitted effect of over 55% in size
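Growth kinetics read by CellTiter-Glo luminescence after ≥48 hr at 37 °C. Cells: DT40 Tdp1-/- stably carrying human TDP1, 400 per well, compound exposure in the absence of CPT (DMSO vehicle).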
DT40 TDP1 CPT – DT40-hTDP1 cell growth loss with CPT; Potency, µM (series often up to 46.2 µM), for the others: at the top dose activity change, negative = growth inhibition, actives largely listed as inhibitors; 420,000 tested, 12% active; chicken DT40 Tdp1-/-;hTDP1 cells + 20 nM CPT, ATP luminescence, 48 h; note: potency is the fitted concentration of half-maximal effect; nearly all actives have a fitted effect of over 55% in size
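Cell growth measured by CellTiter-Glo luminescence after a minimum 48 h, 37 C compound exposure with 20 nM CPT in Tdp1-knockout DT40 cells stably expressing hTDP1, seeded 400/well; qHTS titration format.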
uPA surface inh – cell surface uPA generation inhibition | cell surface uPA generation assay, qHTS | AID 540303 | 330,000 tested, 0.31% active | Potency, µM (titrated, usually from 38.3 µM), inactives show top-dose activity change, negative = inhibition, usual class: inhibitors; active = well fitted inhibition curve with a large enough effect; inconclusive = small, poorly fitted or top-dose-only effect; inactive = no such curve, though single readings can be large or run the other way; tested in mouse RAW 264.7 cells; note: potency is the fitted concentration of half-maximal effect; nearly all actives have a fitted effect of over 55% in size
HT1080 IDH1KD tx – HT-1080 IDH1 knockdown cell toxicity (counter line). HT-1080 IDH1 knockdown viability, ATP luminescence, 48 h. Potency, µM (titrated, usually from 46.1 µM), for the others: at the top dose activity, negative = toxicity, most hits filed as cytotoxic. 360,000 tested, 2% active. AID 686971;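 note: potency is the fitted concentration of half-maximal effect; 0% = DMSO wells and -100% = cell-free medium wells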
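Luminescent ATP read-out (CellTiter-Glo, 10 min at room temperature) after 48 h compound exposure at 37 °C gave viability of IDH1-knockdown HT-1080 cells. Activity was normalised to DMSO and cell-free wells, then fitted as concentration-response curves.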
* marks the source's active call; other numbers are inactive results. The list is not random: actives were taken first. Their share in the collection is about 19%. Unless noted, calls come from the whole dose curve; as a rule, active = well fitted curve in the direction sought with a large enough effect; inconclusive = small, poorly fitted or top-dose-only effect, or another doubt; inactive = no such curve, though single readings can be large; an effect the other way counts as inactive or inconclusive. Unless noted, % is set by controls: 0 for no effect and ±100 for the full control effect.

Cc1cccc(C)c1OCC(=O)N(Cc1ccco1)Cc1ccco1 was read as DT40 TDP1 no CPT 23µM* and DT40 TDP1 CPT inconclusive.
For Cc1cc(-c2nnc(CCC(=O)NC(C)c3ccc(F)cc3)o2)no1 (stereo not drawn) the results were IL1B secr inh 9, HT1080-NT tox -3%, DT40 TDP1 no CPT -7%, DT40 TDP1 CPT -12%, uPA surface inh 3% and HT1080 IDH1KD tx 0%.
For Cc1c(C)n(Cc2ccccc2)c2ccc(C(=O)NCc3ccccc3F)cc12 the results were DT40 TDP1 no CPT 18µM* and DT40 TDP1 CPT 18µM*.
Screening Cc1noc(C)c1C(=O)NCc1ccccc1F returned IL1B secr inh 9, HT1080-NT tox 17%, DT40 TDP1 no CPT 5%, DT40 TDP1 CPT -1%, uPA surface inh -2% and HT1080 IDH1KD tx 16%.
CC1(C)CC(C(CC(=O)O)c2ccccc2)CCO1 (stereo not drawn) was read as IL1B secr inh 8, HT1080-NT tox 1%, DT40 TDP1 no CPT 1%, DT40 TDP1 CPT 0%, uPA surface inh -4% and HT1080 IDH1KD tx 1%.
`CN1CCN(Cn2cc(/C=C/C(=O)c3ccccc3)c3ccccc32)CC1` gave IL1B secr inh -66*, HT1080-NT tox 5%, DT40 TDP1 no CPT inconclusive, DT40 TDP1 CPT -26%, uPA surface inh -2% and HT1080 IDH1KD tx 0%.
For Cc1ccc(NC(=O)CN(C)S(=O)(=O)c2ccc3c(c2)n(C)c(=O)c(=O)n3C)cc1F the results were DT40 TDP1 no CPT -23% and DT40 TDP1 CPT 3%.
CN1C(C)(C)CC(O)(C(=O)O)CC1(C)C was read as IL1B secr inh 18, HT1080-NT tox 25%, DT40 TDP1 no CPT -1%, DT40 TDP1 CPT -11% and HT1080 IDH1KD tx 12%.
For CCOC(=O)/C(C#N)=N/Nc1ccccc1C#N the results were IL1B secr inh 48, HT1080-NT tox -4%, DT40 TDP1 no CPT 21µM*, DT40 TDP1 CPT 8.2µM*, uPA surface inh -2% and HT1080 IDH1KD tx -2%.
CCCCCCOc1ccc(C(CC(N)=O)C(=O)O)cc1 (stereo not drawn) was read as IL1B secr inh 6, HT1080-NT tox 3%, DT40 TDP1 no CPT -2%, DT40 TDP1 CPT 21%, uPA surface inh -3% and HT1080 IDH1KD tx 10%.
Screening O=c1c2ccccc2nc(-c2ccccc2)n1Cc1ccccc1 returned IL1B secr inh -15, HT1080-NT tox -1%, DT40 TDP1 no CPT 26µM*, DT40 TDP1 CPT -20%, uPA surface inh -1% and HT1080 IDH1KD tx -3%.
Cc1ccc(NC(=O)CSCc2cc(=O)n3ccsc3n2)cc1 was read as IL1B secr inh 63, HT1080-NT tox -1%, DT40 TDP1 no CPT 24%, DT40 TDP1 CPT 0%, uPA surface inh 10% and HT1080 IDH1KD tx 15%.
COc1cc(-c2nn3c(C4CCCCC4)nnc3s2)cc(OC)c1OC was read as IL1B secr inh -51*, HT1080-NT tox -6%, DT40 TDP1 no CPT 21µM*, DT40 TDP1 CPT inconclusive, uPA surface inh 0% and HT1080 IDH1KD tx 1%.
`O=[N+]([O-])c1ccc(O)c(-c2cc(C(F)(F)F)nc(-c3ccccc3)n2)c1` gave IL1B secr inh -62*, HT1080-NT tox 2.3µM*, DT40 TDP1 no CPT 0.65µM*, DT40 TDP1 CPT 0.58µM*, uPA surface inh inconclusive and HT1080 IDH1KD tx -3%.
For CC[n+]1c(/C=C/C=C/N(C(C)=O)c2ccccc2)sc2cc(OC)ccc21 the results were IL1B secr inh -117*, HT1080-NT tox inconclusive, DT40 TDP1 no CPT 2.6µM*, DT40 TDP1 CPT 3.3µM*, uPA surface inh -9% and HT1080 IDH1KD tx inconclusive.
For Cc1ccc(S(=O)(=O)N2C[C@H]3C(=O)C[C@@H](c4cccs4)N(S(=O)(=O)c4ccc(C)cc4)[C@H]3C[C@H]2c2ccccc2)cc1 the results were IL1B secr inh -58*, HT1080-NT tox 18%, DT40 TDP1 no CPT inconclusive, DT40 TDP1 CPT -22% and HT1080 IDH1KD tx 14%.
O=C1c2ccccc2C(=O)N1c1cccc(O)c1 was read as DT40 TDP1 no CPT 2% and DT40 TDP1 CPT -1%.
Screening O=C(C[n+]1c(Cl)cc(Cl)c2ccccc21)c1ccccc1 returned DT40 TDP1 no CPT 6.3µM* and DT40 TDP1 CPT 4.5µM*.
For Cc1cc(C)cc(C(=O)Nn2cnnc2)c1 the results were IL1B secr inh 15, HT1080-NT tox 2%, DT40 TDP1 no CPT -2%, DT40 TDP1 CPT 8%, uPA surface inh -2% and HT1080 IDH1KD tx 8%.
CCOc1ccc(S(=O)(=O)Nc2cccc(C(=O)N3CCN(c4cccc(OC)c4)CC3)c2)cc1 was read as IL1B secr inh 39, HT1080-NT tox -2%, DT40 TDP1 no CPT 18µM*, DT40 TDP1 CPT 23µM*, uPA surface inh -3% and HT1080 IDH1KD tx -10%.
Screening CCN1CCN(S(=O)(=O)c2cc(OC)ccc2OC)CC1 returned IL1B secr inh 14, HT1080-NT tox 2%, DT40 TDP1 no CPT 3%, DT40 TDP1 CPT 1%, uPA surface inh 8% and HT1080 IDH1KD tx -2%.
CCOC(=O)N1CCC(NC(=O)c2cc(C(=O)NCc3ccc(F)cc3)ccc2CO)CC1 was read as IL1B secr inh 16, HT1080-NT tox 1%, DT40 TDP1 no CPT 12µM*, DT40 TDP1 CPT inconclusive, uPA surface inh 7% and HT1080 IDH1KD tx -1%.
Screening CCN(CC)CCCC(C)NC(=O)c1ccc(C(F)(F)F)cc1 (stereo not drawn) returned IL1B secr inh -50*, HT1080-NT tox -1%, DT40 TDP1 no CPT inconclusive, DT40 TDP1 CPT 0%, uPA surface inh -8% and HT1080 IDH1KD tx -3%.
`CCn1c(-c2ccco2)nc2ccccc21` gave IL1B secr inh 39, HT1080-NT tox 15%, DT40 TDP1 no CPT inconclusive, DT40 TDP1 CPT -11%, uPA surface inh -5% and HT1080 IDH1KD tx 12%.
`Cc1ccc(S(=O)(=O)N2CCCCC2)cc1NC(=O)Cn1cnc2c1c(=O)n(C)c(=O)n2C` gave IL1B secr inh 21, HT1080-NT tox 2%, DT40 TDP1 no CPT -9%, DT40 TDP1 CPT 12%, uPA surface inh -1% and HT1080 IDH1KD tx 3%.
